Reference: ChEMBL document CHEMBL4513216, “Probing the Open Global Health Chemical Diversity Library for Multistage-Active Starting Points for Next-Generation Antimalarials” (ACS Infect Dis, 2020)
Among all 69,000 compounds or so, about 8,600 (12%) showed an effect of 50% or more. What follows is part of a selection rich in strong results, with near analogues and random picks from the rest.

These compounds were tested on Plasmodium berghei (assay: Screen against P. berghei liver stage (PbLuc), transformed with Luciferase, at 10uM). Conditions: tested at 10 uM.
Assay type: functional, HepG2
`CCN(CC)C(=O)Cn1cc(-c2nc(C(C)C)no2)nn1` showed an INHIBITION of -18.1%. With `Cc1nc2c(c(=O)n1C)CCN(Cc1cc3ccccc3[nH]1)CC2` the INHIBITION was 60.4%. Work on `CC(CN1CCOC1=O)NC(=O)c1ccccc1Oc1ccccc1` (centres undefined) yielded an INHIBITION of 18.4%. Work on `COc1ccc(CN2C[C@@H]3OCCN(C)[C@@H]3C2)cc1` yielded an INHIBITION of 22.9%. `CC(=O)NC1CCN(c2nc(N(C)C)nc3c2CCN(C(C)=O)C3)CC1` was tested, and the INHIBITION was 58.9%. `Cc1nc(CN2CCC3(CCCN(C(=O)c4cnccn4)C3)C2)cs1` (centres undefined) showed an INHIBITION of -2.46%. `CC(=O)N1CCC(c2nc3ccc(C)cn3n2)CC1` gave an INHIBITION of 1.7%. Compound `CN1[C@H](CN2CCCC2)C[C@@H]2CN(C(=O)Cc3cccs3)CC[C@@H]21` has an INHIBITION of 49.1%. `O=C(CC1CCCC1)N1CCC2(CCN2Cc2ccc(F)cc2)C1` (centres undefined) showed an INHIBITION of -43%. Work on `CC(C)n1ccc(CN2CCOC(CNc3cccnn3)C2)n1` (centres undefined) yielded an INHIBITION of -31.5%. For `N#Cc1cccnc1N1CCCN(C(=O)CCn2cncn2)CC1`, the INHIBITION was 14.1%. In the case of `CN1CCC(c2cnc(NCc3nccn3C)cn2)CC1`, the INHIBITION was 33.2%. Compound `Nc1nc(N2CCCCCC2)ncc1C(=O)NCc1ccc(F)c(Cl)c1` has an INHIBITION of 43.8%. With `Cc1ncsc1CN1C[C@H](C(=O)NC2CCCC2)[C@@H]2CCO[C@@H]2C1` the INHIBITION was 52%. Work on `CC(C)Oc1ncc(C(=O)N2CCc3ccc(O)cc3C2)cc1Cl` yielded an INHIBITION of 77.1%. In the case of `Cc1nnc([C@H]2C[C@@H]3CCN(Cc4ccc(C)o4)C[C@H]3O2)[nH]1`, the INHIBITION was 31.7%. Work on `CC(C)N1CCN(C(=O)c2ccccc2NCc2cccnc2)CC1` yielded an INHIBITION of -9.31%. `COCCN1C[C@@H]2CC[C@H]1CN(C(=O)CCc1n[nH]c(C)c1C)C2` showed an INHIBITION of -4.92%. With `C[C@@H]1CN(C(=O)c2ccc[nH]2)C[C@]12CCN(CCN1CCCC1)C2=O` the INHIBITION was 48.4%. Work on `Cc1ccc(F)c(NS(=O)(=O)c2cc(C(=O)O)oc2C)c1` yielded an INHIBITION of 12.7%. Compound `CCC[C@@H]1CN(Cc2ccccc2SC)C[C@H]1NC(C)=O` has an INHIBITION of -7.53%. In the case of `c1cc2cc[nH]c2c(CC2CN(Cc3cncs3)C2)n1`, the INHIBITION was -0.232%. `CS(=O)(=O)N1Cc2ccccc2CC2(CCN(Cc3ccccc3)C2)C1` (centres undefined) was tested, and the INHIBITION was 55.7%. `Cc1ccccc1-n1cc(C2=CCN(CCn3cc[nH]c3=O)CC2)cn1` gave an INHIBITION of 69.4%. `Cc1ccc(C(=O)N2CCC(Oc3cccc(C)c3C)CC2)c(=O)[nH]1` gave an INHIBITION of 45.5%. With `COCCNC(=O)Nc1cccc(COCCOC(C)C)c1` the INHIBITION was 18.6%. With `CN(CC(C)(C)O)C1CCCN(Cc2noc(C3CC3)n2)C1` (centres undefined) the INHIBITION was 25.1%. `OCCN1CCC(Cc2nccs2)CC1` gave an INHIBITION of 13.955%. Work on `CCn1cc(CN2CCCN(C(=O)C3(C#N)CCCCC3)CC2)cn1` yielded an INHIBITION of 45.2%. For `Cc1cc(C(F)(F)F)nn1CCCNC(=O)C1CCCO1` (centres undefined), the INHIBITION was 60.4%. Compound `CCc1nnc2n1CCN(C(=O)CCc1ccc(C)c(Cl)c1)C2` has an INHIBITION of -27%. `CSc1nc2cc(C)n(CC(N)=O)c2c(=O)n1CC(C)C` was tested, and the INHIBITION was 42.3%. Compound `Cc1n[nH]c(C)c1Sc1ccccc1NC(=O)N1CCOCC1` has an INHIBITION of 30.3%. In the case of `CCn1cc(CN2CCCN(C(=O)CCc3cccs3)CC2)cn1`, the INHIBITION was 11.4%. In the case of `Cc1ccc2nc(NCCCN3CCCCCC3=O)n(C)c(=O)c2c1`, the INHIBITION was 8.97%. Compound `O=C([C@@H]1CCS(=O)(=O)[C@@H]2CN(c3ncccn3)C[C@@H]21)N1CCOCC1` has an INHIBITION of 23.1%. Compound `CN(C)C(=O)c1n[nH]c2c1CCN(Cc1nccs1)C2` has an INHIBITION of -53.6%. `CC(=O)N1CCN(CCNC(=O)c2nc3ccccc3c(=O)[nH]2)CC1` showed an INHIBITION of -96.2%. `COCCN1C(=O)CC[C@@H]2[C@@H]1CCN2S(=O)(=O)C1CC1` showed an INHIBITION of 43.9%. Work on `CC(C)c1ccc(NC2CCCN(Cc3ccncc3)C2)cc1` (centres undefined) yielded an INHIBITION of 70.3%. In the case of `Cc1ccc(N2CC[C@H]3OCC[C@@]3(C(=O)N3CCCC3)C2)nn1`, the INHIBITION was 40.1%. `Cc1nn(C)c(C)c1-c1ccc(=O)n(C(C)C(=O)NC(C)(C)C)n1` (centres undefined) showed an INHIBITION of 4.02%. With `Cc1n[nH]c(C)c1NC(=O)c1cccc(OCC(F)(F)F)n1` the INHIBITION was -14.9%. `CCn1cc(CN2C[C@@H]3CCCN3C[C@@H]2CCSC)c(C)n1` showed an INHIBITION of 46.1%. Compound `Cc1nc[nH]c1CN1C[C@H]2CC[C@@H](C1)N(C(=O)c1cnn(C)c1)C2` has an INHIBITION of 10.7%. `CC(CNC(=O)N1CCN(CC(F)F)CC1)Cc1cccs1` (centres undefined) showed an INHIBITION of -13.2%. With `CCC1(CC)C(=O)NC(=O)N=C1Nc1ccc(C)cc1` the INHIBITION was 27.5%. With `CC(=O)N1CCC(C(=O)N2CCOC(CC3CCCCC3)C2)CC1` (centres undefined) the INHIBITION was 54.8%. With `O=C(NC1CCCc2c1[nH]c1ccc(F)cc21)c1n[nH]c2c1CCCC2` (centres undefined) the INHIBITION was -8.99%. For `COc1ncccc1CNC(=O)c1ccc(C)[nH]c1=O`, the INHIBITION was 20.5%. `CC(=O)N(C)Cc1cccc(NC(=O)N(C)Cc2nccs2)c1` showed an INHIBITION of -49.3%. For `O=C(NCc1ccncc1)N1CCSCC1c1ccc(Cl)cc1` (centres undefined), the INHIBITION was -23.2%. `CCn1c(C)cc(C(=O)N2CCC(NC(=O)c3ccc(C)o3)CC2)c1C` gave an INHIBITION of 74%. Compound `c1cc(-c2ccc3c(c2)CCC32CCN(c3nncs3)CC2)ccn1` has an INHIBITION of 62.8%. `CC1=C(C(N)=O)C(c2cn(C)nc2C)N2C(=O)CSC2=N1` (centres undefined) showed an INHIBITION of -20.5%. `CCc1nc(CN(C)C(=O)c2ccc(OCCCOC)nc2)cs1` showed an INHIBITION of 82.5%. For `Cc1cccc(C)c1NC(=O)c1cccc(CN2CCCC2C)c1` (centres undefined), the INHIBITION was 41.5%. `Cc1ncsc1C(=O)NC1CCN(CCC(=O)Nc2ccccc2)CC1` gave an INHIBITION of -5.07%. `O=C(C1CCOCC1)N1CCC(OCc2cccnc2)CC1` was tested, and the INHIBITION was 85.2%. `Cc1nc(N2CCOCC2)nc2c1CN(C(=O)C(C)C)CC2` gave an INHIBITION of 5.04%. In the case of `COC(=O)NCC(=O)N(C)Cc1csc(-c2cccs2)n1`, the INHIBITION was 49.2%. `Cc1nc2sccn2c1C(=O)N1CCn2nc(C(=O)NC3CC3)cc2C1` was tested, and the INHIBITION was 25.5%. `CCCS(=O)(=O)N1C[C@@H]2C[C@H](C(=O)N3CCN(C)CC3)[C@H](C1)O2` was tested, and the INHIBITION was 21.1%. Work on `Cc1cc(C)cc(-n2ncc3c2CCCC3N)c1` (centres undefined) yielded an INHIBITION of 37.9%. `Cc1cccc(N2CCOCC3(C2)CN(c2cccnc2)C(=O)CO3)n1` (centres undefined) showed an INHIBITION of 41.4%. In the case of `C1CC(CN2CCO[C@H]3[C@H](OCC4CC4)CC[C@@H]32)CCO1`, the INHIBITION was 40.9%. `CC(C)n1c(C2CCCN(Cc3ccnn3C)C2)nc2ccccc21` (centres undefined) gave an INHIBITION of 23.9%. In the case of `O=C(NCC1(O)COCCN(Cc2ccc(O)cc2)C1)c1cnccn1` (centres undefined), the INHIBITION was -42.9%. In the case of `O=C(NCc1nccs1)N1CCOC(c2ccccc2Cl)C1` (centres undefined), the INHIBITION was 19.9%. `Cc1cc2ccccc2n1CCC(=O)N1CCCC2(CC1)CNC(=O)O2` (centres undefined) gave an INHIBITION of 65.7%. `COc1ncc(NS(=O)(=O)c2ccc(OC)c(C)c2)c(OC)n1` gave an INHIBITION of 69.6%. `Cc1ccc(CNc2cc3c(cc2Cl)NC(=O)CO3)cc1C` gave an INHIBITION of 56%. Work on `CCc1nn(C)c(Cl)c1CN1C[C@@H](NC(=O)N(C)C)[C@H](C(C)C)C1` yielded an INHIBITION of 59.7%. With `NCC1CCC2(CCN(C(=O)c3ccccn3)CC2)CO1` (centres undefined) the INHIBITION was 38.5%. Work on `Cc1cc(C)nc(NCCCC(=O)NCCn2ccc3ccccc32)n1` yielded an INHIBITION of 28.5%. `Cc1nc(CN2CCCC2c2c(C)nn(C)c2Cl)oc1C` (centres undefined) gave an INHIBITION of 18.2%. With `Cc1cc(N2CCN(C(=O)c3cc(Cl)c[nH]3)CC2)nc(C)n1` the INHIBITION was 5.76%. In the case of `CCCN(Cc1ccc(OC)nc1)Cc1ccccc1OC`, the INHIBITION was 37.8%. `O=C(c1cc(-c2ccco2)cs1)N1CCCC1` was tested, and the INHIBITION was -12.2%. For `Cc1ccc(N2CC3(COCCN(Cc4nccs4)C3)OCC2=O)s1` (centres undefined), the INHIBITION was -17%. `COc1ccccc1NC(=O)CC(C)NCc1scnc1C` (centres undefined) showed an INHIBITION of 25.6%. Compound `CC(C(=O)Nc1ccccn1)n1ccc(C(F)(F)F)n1` (centres undefined) has an INHIBITION of 11%. In the case of `O=C(NC1CC2(CCN(CCO)CC2)c2ccccc21)c1ccno1` (centres undefined), the INHIBITION was 49.7%. Compound `O=C(Cn1cc(-c2ccccc2)cn1)NC(C1CC1)C1CC1` has an INHIBITION of 34.7%. `CC(C)CCC1=NC2(CCN(C(=O)CN3CCCC3=O)CC2)C(=O)N1` was tested, and the INHIBITION was 82.4%. Compound `CCc1ncc(C(=O)N2CCN(Cc3ncccc3C)CC2)cn1` has an INHIBITION of 7.25%. For `CCNc1ncc(C(=O)N[C@@H](C)[C@H](O)c2ccccc2)cn1`, the INHIBITION was 71.2%. `CCn1nc(C)cc1C(=O)NCc1noc(C(C)(C)C)n1` showed an INHIBITION of 27.5%. In the case of `Cc1nccn1-c1ccc(C(C)NCc2ncc[nH]2)cc1` (centres undefined), the INHIBITION was 50%. With `CC(=O)N1CCc2c(nc(N(C)C)nc2NCCCn2ccnc2)C1` the INHIBITION was 18.4%. Compound `CCc1nc(CN(C)C2CCN(CCc3cccs3)C2)no1` (centres undefined) has an INHIBITION of -79.1%. With `CNC(=O)N(Cc1c(F)cccc1F)C1CCCC1` the INHIBITION was 16.1%. `CCn1cc(CN2CCCN(C(=O)CCc3ccncc3)CC2)cn1` was tested, and the INHIBITION was 31%. `CN(CC1(CO)CCCC1)[C@@H]1c2ccccc2C2(CCNCC2)[C@H]1O` gave an INHIBITION of 2.18%. `Cc1cccc2c1ccn2CC(=O)NC[C@@H]1CCCN2CCCC[C@H]12` gave an INHIBITION of 51.9%. `Cc1cc(C)c2cc(C(=O)N3CCN(Cc4ccco4)CC3)[nH]c2c1` showed an INHIBITION of 9.04%. Work on `CCc1n[nH]c(=O)c(C(=O)N2CCOC3(CCCC3)C2)c1CC` yielded an INHIBITION of 48.2%. `COCCOCC(=O)N1CCC2(CCCN(C3CCOCC3)C2=O)C1` (centres undefined) showed an INHIBITION of -7.7%. Work on `C[C@@H]1CN(c2nc(N)nc3c2CCC3)C[C@]1(C)O` yielded an INHIBITION of 8.53%. Work on `O=C1[C@H]2CN(Cc3nccs3)C[C@H]2CN1c1ccsc1` yielded an INHIBITION of 32.4%. Compound `CC(C)CN1C[C@@H]2C[C@H](C(=O)N3CCCC3)[C@H](C1)O2` has an INHIBITION of 31.5%. For `CCn1cc(CN2CCCN(C(=O)c3c(C)oc(C)c3C)CC2)cn1`, the INHIBITION was 15.6%. `O=C(NC1CC1)c1cc(C(F)(F)F)cc(C(F)(F)F)n1` showed an INHIBITION of -14.3%. `Cc1ccc(S(=O)(=O)N(C)CC(C)O)c(F)c1` (centres undefined) was tested, and the INHIBITION was 6.99%.
